Source: PubChem BioAssay
Sampled rows, rich in hits. Any-hit rate of the full collection: about 11%.
BAZ2B inh – blocks human BAZ2B | Q9UIF8 | AlphaScreen BAZ2B-H3K14Ac peptide displacement | Potency, µM (top dose mostly 114 µM), for the others: at the top dose activity change, negative = inhibition, usual class: inhibitors | hit rate 4.4% among 360,000 | AID 504333; also: % is scaled to controls: 0 for no effect and ±100 for the full control effect; nearly all actives have a fitted effect of over 60% in size
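BAZ2B 50 nM plus b-H3(5-23)K14Ac 50 nM, PBS pH 7.4/0.01% Tween-20, 30 min RT; compound added (max 110 uM), 30 min RT; streptavidin donor/Ni-chelate acceptor beads 10 ug/mL final, 20 min dark; AlphaScreen read.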
L3MBTL1 block – blocks human L3MBTL1 | Potency, µM (doses to about 57.1 µM), for the others: at the top dose activity, negative = inhibition, most hits filed as inhibitors | Q9Y468 | hit rate 0.66% among 230,000 | AlphaScreen L3MBTL1–H3K9me1 peptide binding; also: % is scaled to controls: 0 for no effect and ±100 for the full control effect; nearly all actives have a fitted effect of over 60% in size
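Displacement of a biotinylated histone H3(1-15) peptide monomethylated at Lys9 (75 nM) from L3MBTL1 (50 nM) was measured by AlphaScreen after a 30 min room-temperature compound incubation; cefsulodin titration served as intraplate control.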
HP1b chromo inh – inhibitors of HP1-beta chromodomain binding to methylated histone tails | hit rate 0.56% among 390,000 | AID 540317 | AlphaScreen HP1-beta / biotin-H3K9me3 peptide binding | P83916 | Potency, µM (series often up to 114 µM), for the others: top-dose activity change, negative = inhibition, usual class: inhibitors; also: nearly all actives have a fitted effect of over 70% in size
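Compound inhibition of the preformed complex between 50 nM HP1-beta and 50 nM biotinylated H3K9me3 peptide was read by AlphaScreen. Buffer was PBS pH 7.4 with 0.01% Tween-20. Incubations ran 30 min at room temperature, with 10 ug/mL donor/acceptor beads.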
G9a inh – inhibitors of human histone lysine methyltransferase G9a; AID 504332; Potency, µM (series often up to 102 µM), for inactives: top-dose activity, negative = inhibition, most hits filed as inhibitors; G9a H3K9 monomethylation, AlphaScreen, 2 h; hit rate 8.8% among 350,000; Q96KQ7; also: % is scaled to controls: 0 for no effect and ±100 for the full control effect; nearly all actives have a fitted effect of over 75% in size
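Step 1: enzyme (final 20 nM) with compound, 15 min RT. Step 2: substrate peptide 500 nM and SAM 20 uM, 2 h RT. Step 3: anti-H3K9me1 antibody and AlphaScreen beads, 10 min, then plate read.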
JMJD2A Tudor – JMJD2A Tudor domain (human) inhibition | O75164 | Potency, µM (doses to about 114 µM), for the others: top-dose activity change, negative = inhibition, actives largely listed as inhibitors | hit rate 4.4% among 390,000 | AlphaScreen JMJD2A-Tudor / H3K4me3 peptide binding; also: % is scaled to controls: 0 for no effect and ±100 for the full control effect; nearly all actives have a fitted effect of over 50% in size
Numbers without * were called inactive; ? = inconclusive; . = no result given; [ ] = dose if it differs, or a comment. Calls follow the shape of the dose curve; as a rule, active = well fitted inhibition curve with a large enough effect; inconclusive = small, poorly fitted or top-dose-only effect; inactive = no such curve, though single readings can be large or run the other way. Potency is read from the fitted curve at half-maximal effect.

SMILES | BAZ2B inh | L3MBTL1 block | HP1b chromo inh | G9a inh | JMJD2A Tudor
CCN1C(=O)C(=O)N(CC(=O)N2CCC(C)Sc3ccccc32)C1=O (centres undefined) | 9% | -1% | 49% | -50%[59 µM] | 4%
Cc1ccc(-n2c(Cn3nc(C(F)(F)F)cc3C)n[nH]c2=S)cc1 | -25% | . | 3% | ? | 56µM*
CC1CC(C)CN(CC(C)(C)NS(=O)(=O)c2ccccc2)C1 (centres undefined) | 50µM* | -1% | ? | 8.9µM* | 22µM*
O=C(Nc1ccc(-n2nncc2-c2ccco2)cc1)c1cccc(F)c1 | ? | -10% | -22% | 45µM* | -35%
O=c1/c(=C/c2ccccc2)sc2nnc(-c3cccs3)n12 | 0% | 10% | -1% | . | -2%
Cc1ccc(C)c(Cn2nnc3c(=O)[nH]c(C(=O)NCC4CCCO4)nc32)c1 (centres undefined) | -4% | 7% | 18% | -10%[59 µM] | ?
COc1ccc(-n2c(=O)c3c4c(sc3n3c(=S)[nH]nc23)CCCC4)cc1 | -7% | -1% | 6% | ? | 56µM*
O=C(C1CCN(CC2CC=CCC2)CC1)N(CCc1ccccc1)Cc1ccccc1 (centres undefined) | 79µM* | 0% | 42% | 45µM* | ?
COc1ccc(CN2CCN(Cc3ccccc3F)CC2)c(OC)c1 | 20µM* | . | ? | 50µM* | 1.3µM*
Cc1ccc(S(=O)(=O)Nc2ccc(O)c(S(=O)(=O)c3ccc(C)cc3)c2)cc1 | -17% | . | 11% | . | -11%
O=C(Nc1ccc2nc(-c3ccccc3)[nH]c2c1)c1cccs1 | -6% | . | 12% | ? | -20%
O=c1c2ccccc2n(Cc2ccccc2Cl)c(=O)n1CCc1ccccc1 | 7% | . | 44% | 47%[59 µM] | 31%
COc1cccc2c1C(=O)c1ccc3ccccc3c1C2=O | ? | . | 17% | 40µM* | ?
NC(=O)NC(=O)CC1S/C(=N/N=C2/NC(=O)CS2)NC1=O (centres undefined) | 20µM* | -2% | 21% | 5µM* | 28µM*
CCn1c(=O)c2sccc2n2c(CCC(=O)N3CCN(c4ccccc4OC)CC3)nnc12 | 0% | . | 49% | -26%[59 µM] | -8%
Cc1cccc(-c2c3c(=O)n(C)c(=O)n(C)c3cn2-c2ccccc2O)c1 | -15% | -9% | 30% | ? | -18%
Cn1c(=O)[nH]c(=O)c2c1nc(N1CCCCC1)n2CCCSc1nnnn1-c1ccccc1 | -39% | -14% | 23% | -47%[59 µM] | -14%
Cc1ccc(C(=O)N2CCc3cc(CNS(=O)(=O)c4cccs4)ccc32)cc1 | -1% | . | 30%[57 µM] | 10%[59 µM] | -2%
C/C(CC(=O)N1CCN(C=O)CC1)=N\NC(=O)c1ccc(Cl)cc1 | -4% | 3% | 61% | -25% | 2%
CCN(CC)CCN(C(=O)c1ccc2c(c1)OCCO2)c1nc2c(Cl)cccc2s1 | ? | . | -15% | 50µM* | ?
Cc1nc2sc(C(N)=O)c(N)c2c(C)c1CC(=O)c1ccccc1 | ? | . | 56% | 14µM* | -12%
CCCCCCc1cc2cc(-c3nnc(-c4cccc(Cl)c4)o3)c(=O)oc2cc1O | 16% | . | 28% | 7%[59 µM] | 3%
CCCOCc1ccc(O)c2ncccc12 | 13µM* | 28µM* | 35% | 20%[59 µM] | 56µM*
COc1ccc(-c2nn(CCC(=O)O)cc2/C=C2\SC(N)=NC2=O)cc1OC | 56µM* | -5% | 25% | ? | ?
COC(=O)c1ccc(Cn2nc(C(F)(F)F)cc2C)cc1 | 0%[57.1 µM] | 7% | 71% | 85% | 26%
COc1ccccc1/C=C/C(=O)NCC(=O)N/N=C/c1ccc(C)o1 | -1% | . | 16% | 45µM* | -15%
COCCN(C(=O)CN1CCc2ccccc2C1)c1c(N)n(Cc2ccccc2)c(=O)[nH]c1=O | 5% | -3% | 31% | 40µM* | -7%
COc1ccc(OCCCC(=O)N2CCCc3ccccc32)cc1 | 9% | . | 16% | 4%[12.7 µM] | -5%
COc1ccc(N=N/C(C(C)=O)=C(/C)O)cc1 | -29% | -9% | -4% | 1% | -30%
COc1ccccc1/C=C/C=N/n1c(C)nnc1C | -14% | 4% | 15% | ? | -11%
